Screens as filed in PubChem BioAssay.
Rows were chosen to be rich in hits. Some 4% of all compounds tested hit in one or more screens of this group.
MITF TRPM1 inh = inhibitors of MITF-dependent TRPM1 promoter reporter, primary screen, cell-based, SK-MEL-5, single point, luciferase | SK-MEL-5 TRPM1 promoter luciferase, 24 h | inhibition, % at 12.5 µM | 330,000 compounds, 0.83% hits | AID 488899, 2010;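 active means mean inhibition across replicates of 60% or more, whatever share of single replicates reaches that level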
Peg3 prom inh = Peg3 promoter-driven luciferase inhibitors, primary screen, cell-based, HeLa, luciferase luminescence | HeLa PEG-Prom luciferase reporter, overnight | inhibition, % at 20 µM | 360,000 compounds, 1.7% hits | AID 588405, 2011;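 active means inhibition of at least 50% at 20 µM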
TROY NFkB inh = inhibitors of TROY-driven NF-kB signaling, primary screen, Q293 LMP1-TROYcd cells, NF-kB luciferase, uHTS; 360,000 compounds, 0.98% hits; Q293 LMP1-TROYcd NF-kB luciferase reporter, 4 h; inhibition, % at 10 µM; AID 1347056, 2019;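 active means compounds whose plate-normalised and pattern-corrected inhibition of the luciferase reporter signal at the single screening dose is 50% or more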
HIF-2a inh = HIF-2a reporter inhibitors, primary screen, luminescence, 786-0 RCC cells; 786-0 RCC cells HIF-2a reporter, luciferase luminescence, overnight; inhibition, % at 18.8 µM; 360,000 compounds, 0.72% hits;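 active means inhibition of the luminescence signal of 40% or more relative to plate controls, in a single-dose primary screen at 18.75 µM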
TWEAK-Fn14 inh = inhibitors of TWEAK-Fn14 signaling, primary screen, luciferase reporter cells, uHTS; inhibition, % at 10 µM; TWEAK-stimulated Fn14 reporter cells, luciferase luminescence, 8 h; 360,000 compounds, 2% hits; in the data active means inhibition above about 50%
LMP1 NFkB inh = EBV LMP1-driven NF-kappaB luciferase reporter inhibitors, primary screen, cell-based, luminescence, single point; LMP1-induced NF-kappaB luciferase reporter cells; inhibition, % at 12.5 µM; 350,000 compounds, 0.69% hits; AID 504558, 2011; in the data active means inhibition above about 41%;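 further: 0% = neutral control wells and 100% = reference inhibitor control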
* marks the source's active call; other numbers are inactive results; / = no result given.

SMILES | MITF TRPM1 inh | Peg3 prom inh | TROY NFkB inh | HIF-2a inh | TWEAK-Fn14 inh | LMP1 NFkB inh
O=c1c(C=NCCCn2ccnc2)c(-c2ccccc2)[nH]n1-c1nc2ccccc2s1 | 0 | 15 | -39 | -63 | -7 | -42
COc1ccccc1CNC(=O)COC(=O)c1cc(=O)c2ccccc2o1 | 4 | 17 | -10 | 10 | 2 | 5
Cc1c(C)c(C)c(S(=O)(=O)Nc2ccc3[nH]c(=O)[nH]c3c2)c(C)c1C | -3 | 16 | 18 | 17 | 10 | 6
CCOc1ccc(C(NC(=O)CC)c2c(O)ccc3ccccc23)cc1 (stereo not given) | 2 | 32 | -5 | 14 | -21 | -1
Cc1cccc(C)c1NC(=O)CSC(=O)c1sc2ccccc2c1Cl | 19 | -2 | 59* | 2 | 33 | 8
O=C(N/N=C/c1cc2c3c(c1O)CCCN3CCC2)c1ccccc1O | 49 | 34 | -23 | -48 | -14 | 65*
CCOc1cc(/C=N\NC(=O)c2ccc(NC(=O)CC)cc2)ccc1OC(=O)c1ccccc1 | 51 | 71* | -36 | -1 | -100 | -1
CCOC(=O)C1(C)CCCN1C(=O)c1cccc2ccccc12 (stereo not given) | / | -3 | 3 | 5 | 3 | /
CCN(CC)c1ccc(S(=O)(=O)Nc2cc(Cl)ccc2Cl)cc1NC(=S)NC(=O)C1CCCC1 | 0 | 26 | 23 | 13 | 42 | 8
O=C(NCc1ccccc1)C1CC(=O)N(c2ccc(OCC(=O)N3CCCC3)cc2)C1 (stereo not given) | -1 | 6 | -18 | 13 | -2 | -1
C(=N\Nc1cc(N2CCCCC2)ncn1)/c1ccco1 | -76 | -229 | -30 | -206 | -21 | -15
O=C(CCc1nc2ccccc2c(=O)[nH]1)Nc1cc(C(F)(F)F)ccc1N1CCCC1 | 4 | 13 | 51* | -6 | 62* | 4
C/C(=C\c1ccc(Br)cc1)C(=O)c1c(C)cc(C)[nH]c1=O | 2 | 5 | 45 | 22 | 52* | 19
CCN1c2ccccc2NC2N=C(OC)C(c3ccccc3)C21 (stereo not given) | 87* | 7 | -7 | -16 | 3 | -10
CCCc1nc(SCC(=O)N2CCC(Cc3ccccc3)CC2)c2c(=O)n(C)c(=O)n(C)c2n1 | 7 | 99* | 83* | -25 | 61* | 11
O=C(COC(=O)c1ncc(Cl)c(Cl)c1Cl)Nc1ccc(Cl)cn1 | 27 | 0 | -17 | 6 | 8 | -6
CCc1noc(C)c1C(=O)OCC(=O)Nc1nc(-c2ccc(F)c(F)c2)cs1 | -2 | -1 | 54* | -72 | 8 | 9
O=C1NC[C@@H](CCCCN2CCN(CCc3ccccc3)C(=O)C2=O)N(Cc2ccccc2)C1=O | / | / | 9 | 13 | 19 | /
COc1ccc(NC(=O)Nc2ccc3c(c2)C(=O)N([C@H](C)CO)C[C@H](C)[C@@H](CN(C)Cc2ccc(Cl)c(Cl)c2)OCCCC[C@@H](C)O3)cc1 | / | 86* | 19 | -12 | 14 | 6
CN1CCN(c2ccc(CNC(=O)c3ccc(-c4ccc(F)c(F)c4)c4ccoc34)cc2)CC1 | / | 63* | 10 | -30 | -66 | /
CCOC(=O)c1ccc(NC(=O)c2nc(S(=O)(=O)Cc3ccccc3)ncc2Cl)cc1 | 78* | 110* | 63* | 89* | 62* | 10
COc1ccc(NC(=O)c2cc(-c3cc(C)cc(C)c3O)n[nH]2)cc1Cl | 2 | 61* | 64* | -12 | 82* | -12
O=C(/C=C/c1cccc([N+](=O)[O-])c1)n1cnc2ccccc21 | 67* | 100* | 20 | 28 | 103* | 7
COc1cc2oc(=O)cc(-c3ccc(-c4ccc(N(C)C)cc4)cc3)c2c(OC)c1OC | -41 | -59 | 71* | -30 | 92* | 42*
CCOC(=O)Cc1csc(NC(=O)c2c(O)c3ccccc3n(CC(C)C)c2=O)n1 | 19 | 21 | 36 | 11 | 54* | 9
SMILES | MITF TRPM1 inh | Peg3 prom inh | TROY NFkB inh | HIF-2a inh | TWEAK-Fn14 inh | LMP1 NFkB inh
Cc1cc(COc2ccccc2)oc1C(=O)O | -17 | 25 | 58* | -42 | 90* | -30
OC(c1ccc(F)c(F)c1)c1ncc(-c2cccc(C(F)(F)F)c2)[nH]1 (stereo not given) | / | 24 | 14 | 9 | 6 | /
O=c1[nH]c2c(=O)[nH]cnc2nc1-c1ccccc1 | 4 | -2 | -6 | 20 | -16 | -1
CN1C2CCC1/C(=C\c1ccc(F)cc1)C(=O)/C2=C/c1ccc(F)cc1 | 26 | 18 | -14 | 82* | 65* | -74
CCCCCCC(=O)N(O)C1CC(=O)N(c2ccc(Br)cc2)C1=O (stereo not given) | 6 | 22 | 6 | -37 | -65 | 43*
CC(=O)c1ccc(N2CCN(c3ccnc4cc(Cl)ccc34)CC2)cc1 | 10 | 4 | 4 | 12 | 25 | 47*
Cc1cc(SCc2ccc(Cl)c(Cl)c2)nc(=O)[nH]1 | -29 | -77 | -3 | -111 | -16 | 0
Cn1cccc1C1CCCN1CC(=O)Nc1ccc(C(N)=O)cc1 (stereo not given) | 2 | -10 | -6 | 14 | 13 | -5
O=C(Nc1ccccc1N1CCCCC1)c1ccc([N+](=O)[O-])o1 | 27 | 37 | -6 | 10 | -6 | 0
CC(c1ccccc1)c1nnc(NC(=O)Nc2ccccc2F)s1 (stereo not given) | -77 | -215 | -12 | -202 | -22 | 46*
Cc1nn(C(C)C(=O)N2CCCC2)c(=O)c2nn(-c3ccccc3)c(C)c12 (stereo not given) | 5 | 13 | -2 | 11 | -4 | 0
CCOC(=O)N1CCN(C(=O)c2ccc3c(c2)NC(=O)/C(=C\c2ccc(OC)c(OC)c2)S3)CC1 | -20 | 29 | 44 | 8 | 7 | 20
CCOCCCNC(=O)CN1C(=O)/C(=C\c2ccc(C)cc2)Sc2ccccc21 | -2 | -71 | -10 | -33 | 24 | 69*
[O-][n+]1c2ccc3nonc3c2nn1-c1ccccc1Cl | -1 | 11 | 7 | 0 | -14 | -15
CC1(C(=O)NS(=O)(=O)Cc2cccc(Cl)c2)CCN1C(=O)C1(c2ccc(Cl)cc2)CCC1 (stereo not given) | / | 16 | 15 | 10 | -18 | /
Cc1cc(N2CCCC2)nc2ccc(NC(=S)NCCCN3CCC(C)CC3)cc12 | 30 | 98* | -15 | 18 | -83 | -15
CC1(C)Nc2ccccc2C(=O)N1NC(=O)c1ccccc1 | -4 | 2 | -4 | -7 | 7 | -2
O=C(OCC(=O)N1CCc2ccccc21)c1n[nH]c(=O)c2ccccc12 | -2 | -14 | 7 | 7 | -4 | -2
